Source: PubChem BioAssay (Tox21)
Values joined by “and” are separate entries in the source; they are usually repeats but may differ in a detail not shown here. Equal values may be shown once. Results filed as inconclusive are left out. Some structures have more than one record in an assay (separate samples or runs), and their calls can disagree. Active and inactive are the calls of the source. Unless noted, calls come from the whole dose curve; as a rule, active = well fitted curve in the direction sought with a large enough effect in the repeat runs; inconclusive = weak or mixed curves; inactive = no such curve, though single readings can be large; an effect the other way counts as inactive or inconclusive.

Tests used:
[1] = Human pregnane X receptor (PXR) small molecule agonists, qHTS cell viability counter screen (AID 1346977); note: nearly all actives have a fitted effect of over 50% in size; note: potency is the fitted concentration of half-maximal effect
Method in brief: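 PXR-Luc HepG2 cells in medium with 5% charcoal-stripped FBS were pre-incubated 5hr, then exposed to compounds for 24hr at 37C. Viability was read in the same wells by CellTiter-Fluor fluorescence, reagent added after 23hr with a 1hr incubation.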

[2] = Caspase-3/7 induction in HepG2 cells by small molecules, qHTS assay (AID 1346978); note: nearly all actives have a fitted effect of over 15% in size; note: potency is the fitted concentration of half-maximal effect
Method in brief: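 Wild-type HepG2 cells (2,000/well) were settled 5 h at 37 C, 5% CO2, then exposed to compounds in DMSO for 17 h. Caspase-3/7 activity was read by luminescence 30 min after adding Caspase-Glo 3/7 reagent at room temperature.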

[3] = Caspase-3/7 induction in CHO-K1 cells by small molecules, qHTS cell viability counter screen (AID 1346979); note: nearly all actives have a fitted effect of over 35% in size; note: potency is the fitted concentration of half-maximal effect
Method in brief: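 Wild-type CHO-K1 cells were seeded at 1,500 per well, rested 5hr at 37 C, then exposed to compounds in DMSO. After 16hr, CellTiter-Fluor reagent was added and fluorescence read 1hr later as the viability measure.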

[4] = Caspase-3/7 induction in CHO-K1 cells by small molecules, qHTS assay (AID 1346980); note: nearly all actives have a fitted effect of over 15% in size; note: potency is the fitted concentration of half-maximal effect
Method in brief: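 Wild-type cells were seeded at 1,500 per well and settled 5 hr at 37 C, 5% CO2, then exposed to DMSO-dissolved compounds for 17 hr. Caspase-Glo 3/7 reagent was added, and luminescence was read after 30min at room temperature.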

[5] = Caspase-3/7 induction in HepG2 cells by small molecules, qHTS cell viability counter screen (AID 1346981); note: series mostly up to about 92 µM; nearly all actives have a fitted effect of over 30% in size
Method in brief: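 Viability determined by CellTiter-Fluor fluorescence in HepG2 wells also used for the luminescent Caspase-Glo 3/7 read. Compounds were present for 16 hr at 37 C, 5% CO2 before reagent addition.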

[6] = target: Nuclear receptor subfamily 1 group I member 2 (Homo sapiens) (UniProt O75469); test: Human pregnane X receptor (PXR) small molecule agonists, qHTS assay (AID 1346982); note: nearly all actives have a fitted effect of over 35% in size; note: potency is the fitted concentration of half-maximal effect
Method in brief: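 Compound-induced hPXR transactivation of a CYP3A4 luciferase reporter was scored in HepG2 PXR-Luc cells over 24 hr at 37 C, 5% CO2, by luminescence.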

[7] = target: Acetylcholinesterase (Homo sapiens) (UniProt P22303); test: Acetylcholinesterase (AChE) small molecule antagonists: colormetric cell-based qHTS assay (AID 1347395; calls by dose curve; note: nearly all actives have a fitted effect of over 30% in size)
Method in brief: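 SH-SY5Y cells, plated overnight at 37 C, were exposed to compounds for 30 min at 37 C and 5% CO2. Acetylthiocholine plus DTNB was then added, and thiocholine from endogenous AChE was quantified colorimetrically after 90 min at 37 C.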

[8] = target: Acetylcholinesterase (Homo sapiens) (UniProt P22303); test: Acetylcholinesterase (AChE) small molecule antagonists: enzyme-based qHTS assay (AID 1347397; calls by dose curve; note: nearly all actives have a fitted effect of over 55% in size); conditions: Potency: AChE enzyme activity inhibition; outcome: AChE enzyme activity inhibition
Method in brief: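 Human recombinant acetylcholinesterase; substrate acetylthiocholine; thiocholine quantified with DTNB (colorimetric). Compound preincubation 30 min RT; reaction 10 min RT.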

[9] = target: Acetylcholinesterase (Homo sapiens) (UniProt P22303); test: Acetylcholinesterase (AChE) small molecule antagonists: fluorescence cell-based qHTS assay (AID 1347398; calls by dose curve; note: nearly all actives have a fitted effect of over 50% in size); conditions: Potency: AChE activity; outcome: AChE activity
Method in brief: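 Thiocholine generated from acetylthiocholine by SH-SY5Y cell AChE is detected with Thiolite Green (Ex/Em 490/520 nm) after 40 min at room temperature, following 30 min compound pretreatment at 37 C.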

[10] = target: Acetylcholinesterase (Homo sapiens) (UniProt P22303); test: Acetylcholinesterase (AChE) small molecule antagonists: enzyme-based qHTS assay with human liver microsomes (AID 1347399; calls by dose curve; note: nearly all actives have a fitted effect of over 60% in size); conditions: Potency: qHTS inhibition; outcome: qHTS inhibition
Method in brief: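 Recombinant human AChE (50 mU/mL in the enzyme mix) and human liver microsomes (0.25 mg/mL final) were preincubated with compound and NADPH (0.25 mg/mL final) for 30 min at 37 C. Acetylthiocholine/DTNB was then added; thiocholine was read colorimetrically after 10 min at room temperature.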

[11] = target: Cytochrome P450 2C19 (Homo sapiens) (UniProt P33261); test: Cytochrome P450 Family 2 Subfamily C Member 19 (CYP2C19) small molecule antagonists: luciferase reporter qHTS assay (AID 1671197); note: series mostly up to about 120 µM; nearly all actives have a fitted effect of over 65% in size
Method in brief: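 Compounds were tested on CYP2C19 activity via proluciferin conversion to luciferin. The 37C, 1 h reaction followed NADPH addition; detection reagent stopped it.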

[12] = target: Cytochrome P450 2C9 (Homo sapiens) (UniProt P11712); test: Cytochrome P450 Family 2 Subfamily C Member 9 (CYP2C9) small molecule antagonists: luciferase reporter qHTS assay (AID 1671198); note: nearly all actives have a fitted effect of over 50% in size; note: potency is the fitted concentration of half-maximal effect
Method in brief: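 CYP2C9 activity was measured with a P450-Glo proluciferin substrate. Enzyme–substrate mix was held with compound for 10 min at room temperature, then NADPH regeneration solution was added for 1 h at 37C. Luciferin product was read as luminescence.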

[13] = target: Cytochrome P450 1A2 (Homo sapiens) (UniProt P05177); test: Cytochrome P450 Family 1 Subfamily A Member 2 (CYP1A2) small molecule antagonists: luciferase reporter qHTS assay (AID 1671199); note: nearly all actives have a fitted effect of over 50% in size; note: potency is the fitted concentration of half-maximal effect
Method in brief: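 Enzymatic CYP1A2 assay, human, luminescent: 10 min compound–enzyme–substrate preincubation, 1 h NADPH-dependent turnover, 20 min detection step, room temperature throughout. Reduced light indicates lower CYP1A2 activity.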

[14] = target: Voltage-gated inwardly rectifying potassium channel KCNH2 (Homo sapiens) (UniProt Q12809); test: Human Ether-a-go-go-Related Gene (hERG) channel small molecule antagonists: fluorescence cell-based qHTS assay (AID 1671200)
Method in brief: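 U2OS cells expressing the channel were plated at 1000 cells/well, incubated overnight at 37 C, then loaded with FluxOR II thallium-sensitive dye for 1 h at room temperature in the dark, with a further 10 min at room temperature before stimulation.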

[15] = target: Cytochrome P450 3A4 (Homo sapiens) (UniProt P08684); test: Cytochrome P450 Family 3 Subfamily A Member 4 (CYP3A4) small molecule antagonists: luciferase reporter qHTS assay (AID 1671201); note: nearly all actives have a fitted effect of over 50% in size; note: potency is the fitted concentration of half-maximal effect
Method in brief: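 P450-Glo CYP3A4 system with proluciferin substrate; compounds preincubated 10 min RT with enzyme-substrate mix, then NADPH regeneration added for 1 h RT. Detection reagent 20 min, luminescence read as relative luminescence units.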

[16] = target: Nuclear receptor subfamily 1 group I member 2 (Rattus norvegicus) (UniProt Q9R1A7); test: Rat pregnane X receptor (rPXR) activation by small molecules, qHTS assay (AID 1346983); conditions: rPXR luciferase reporter cells, One-Glo luminescence, 24 h; stronger effect = higher value; note: nearly all actives have a fitted effect of over 20% in size
Method in brief: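 Cell-based rPXR luciferase reporter assay, 2,000 cells per well, rested 5hr at 37 C before compound addition in DMSO, then 24 hr at 37 C. One-Glo reagent was added and luminescence read after 30 min at room temperature.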

[17] = target: Nuclear receptor subfamily 1 group I member 2 (Homo sapiens) (UniProt O75469); test: CYP3A4 induction through human pregnane X receptor (PXR) by small molecules, qHTS assay (AID 1346984); note: nearly all actives have a fitted effect of over 40% in size
Method in brief: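 Readings come from a luciferase reporter: DPX-2 cells, which are HepG2 cotransfected with PXR and a CYP3A4-promoter construct, were exposed to test compounds for 24 h at 37C before One-Glo detection.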

[18] = target: Nuclear receptor subfamily 1 group I member 2 (Homo sapiens) (UniProt O75469); test: Human pregnane X receptor (PXR) activation by small molecules, qHTS assay (AID 1346985); note: nearly all actives have a fitted effect of over 40% in size
Method in brief: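 DPX-2 cells (HepG2 co-transfected with a PXR response element and a CYP3A4-promoter luciferase construct) were seeded at 2,000 per well, rested 5 hr at 37C, then exposed to DMSO-dissolved compounds for 24 hr. Activation was read as luciferase luminescence.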

[19] = target: Cytochrome P450 2D6 (Homo sapiens) (UniProt P10635); test: Cytochrome P450 Family 2 Subfamily D Member 6 (CYP2D6) small molecule antagonists: luciferase reporter qHTS assay (AID 1671196); note: nearly all actives have a fitted effect of over 50% in size; note: potency is the fitted concentration of half-maximal effect
Method in brief: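 Each well received CYP2D6 with its proluciferin substrate and chemical, sat 10 min, then got NADPH regeneration solution for 1 h at room temperature. Luminescence in RLU served as the activity measure.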
% is set by controls: 0 for no effect and ±100 for the full control effect.

Chain of Voltage-gated inwardly rectifying potassium channel KCNH2 (Homo sapiens) (Q12809 whole entry, looked up): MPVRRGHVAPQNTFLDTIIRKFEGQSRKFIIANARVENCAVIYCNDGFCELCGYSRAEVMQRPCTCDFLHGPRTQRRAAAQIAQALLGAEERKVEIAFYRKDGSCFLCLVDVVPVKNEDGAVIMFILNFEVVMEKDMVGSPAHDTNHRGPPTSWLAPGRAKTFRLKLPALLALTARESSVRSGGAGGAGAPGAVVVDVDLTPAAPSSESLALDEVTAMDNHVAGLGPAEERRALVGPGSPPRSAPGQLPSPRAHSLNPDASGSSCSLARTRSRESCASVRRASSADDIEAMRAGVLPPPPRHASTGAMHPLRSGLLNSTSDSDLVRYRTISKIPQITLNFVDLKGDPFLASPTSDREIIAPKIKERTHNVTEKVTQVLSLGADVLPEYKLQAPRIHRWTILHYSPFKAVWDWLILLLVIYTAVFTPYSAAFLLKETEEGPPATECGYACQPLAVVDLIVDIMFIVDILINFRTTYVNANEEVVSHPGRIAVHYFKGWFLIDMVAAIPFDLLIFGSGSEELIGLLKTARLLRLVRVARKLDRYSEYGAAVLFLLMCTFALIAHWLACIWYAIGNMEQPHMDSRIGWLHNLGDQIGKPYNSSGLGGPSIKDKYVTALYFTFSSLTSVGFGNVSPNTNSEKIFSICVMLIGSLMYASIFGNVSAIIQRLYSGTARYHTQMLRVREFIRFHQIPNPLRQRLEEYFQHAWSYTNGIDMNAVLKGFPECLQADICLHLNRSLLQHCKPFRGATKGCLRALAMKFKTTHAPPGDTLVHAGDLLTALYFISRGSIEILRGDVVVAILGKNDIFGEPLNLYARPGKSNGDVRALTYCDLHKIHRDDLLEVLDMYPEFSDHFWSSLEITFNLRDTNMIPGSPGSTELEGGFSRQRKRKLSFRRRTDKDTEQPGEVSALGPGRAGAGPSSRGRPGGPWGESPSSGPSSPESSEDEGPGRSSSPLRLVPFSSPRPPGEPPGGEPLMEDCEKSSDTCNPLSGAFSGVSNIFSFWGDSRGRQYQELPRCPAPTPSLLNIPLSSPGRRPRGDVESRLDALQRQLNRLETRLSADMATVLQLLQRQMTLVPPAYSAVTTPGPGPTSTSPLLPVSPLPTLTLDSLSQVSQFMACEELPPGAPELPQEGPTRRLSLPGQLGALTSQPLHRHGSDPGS
Chain of Cytochrome P450 2C9 (Homo sapiens) (P11712 whole entry, looked up): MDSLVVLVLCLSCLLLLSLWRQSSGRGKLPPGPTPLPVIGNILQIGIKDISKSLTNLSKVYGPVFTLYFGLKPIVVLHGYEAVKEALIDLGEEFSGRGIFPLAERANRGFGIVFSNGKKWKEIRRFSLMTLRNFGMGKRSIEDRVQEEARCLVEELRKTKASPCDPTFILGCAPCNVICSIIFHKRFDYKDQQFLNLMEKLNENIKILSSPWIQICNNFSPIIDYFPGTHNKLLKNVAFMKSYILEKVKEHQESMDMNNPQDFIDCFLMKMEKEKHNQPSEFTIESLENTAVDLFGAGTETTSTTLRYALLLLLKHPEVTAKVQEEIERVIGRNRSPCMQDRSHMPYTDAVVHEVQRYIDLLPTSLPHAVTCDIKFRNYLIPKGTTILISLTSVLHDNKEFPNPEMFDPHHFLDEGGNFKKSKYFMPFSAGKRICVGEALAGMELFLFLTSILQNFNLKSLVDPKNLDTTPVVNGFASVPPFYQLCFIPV
Chain of Nuclear receptor subfamily 1 group I member 2 (Homo sapiens) (O75469 whole entry, looked up): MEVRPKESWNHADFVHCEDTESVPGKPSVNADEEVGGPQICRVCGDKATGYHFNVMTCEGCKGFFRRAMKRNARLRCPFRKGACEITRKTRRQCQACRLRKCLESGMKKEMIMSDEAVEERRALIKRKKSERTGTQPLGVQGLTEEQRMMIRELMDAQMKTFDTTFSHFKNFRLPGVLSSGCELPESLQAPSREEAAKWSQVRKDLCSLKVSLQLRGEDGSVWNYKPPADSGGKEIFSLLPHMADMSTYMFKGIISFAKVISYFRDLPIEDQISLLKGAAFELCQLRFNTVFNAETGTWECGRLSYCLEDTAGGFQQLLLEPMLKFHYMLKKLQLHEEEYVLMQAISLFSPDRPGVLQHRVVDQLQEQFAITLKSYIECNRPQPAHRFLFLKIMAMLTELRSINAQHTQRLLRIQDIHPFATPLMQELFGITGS
Chain of Cytochrome P450 1A2 (Homo sapiens) (P05177 whole entry, looked up): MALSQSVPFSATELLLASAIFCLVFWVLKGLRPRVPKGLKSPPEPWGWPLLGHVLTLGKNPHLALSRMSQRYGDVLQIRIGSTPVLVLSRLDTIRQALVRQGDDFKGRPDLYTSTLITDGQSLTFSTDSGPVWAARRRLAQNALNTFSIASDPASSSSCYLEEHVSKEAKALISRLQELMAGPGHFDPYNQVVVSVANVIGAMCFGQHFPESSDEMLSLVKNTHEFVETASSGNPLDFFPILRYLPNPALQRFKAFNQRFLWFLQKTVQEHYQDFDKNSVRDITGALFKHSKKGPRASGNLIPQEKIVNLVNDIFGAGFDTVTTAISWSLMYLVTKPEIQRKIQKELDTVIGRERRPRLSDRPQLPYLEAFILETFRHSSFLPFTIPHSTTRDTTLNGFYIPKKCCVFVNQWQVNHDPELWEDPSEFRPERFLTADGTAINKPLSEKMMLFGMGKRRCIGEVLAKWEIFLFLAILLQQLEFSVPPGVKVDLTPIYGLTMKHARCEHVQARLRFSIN
Chain of Cytochrome P450 2D6 (Homo sapiens) (P10635 whole entry, looked up): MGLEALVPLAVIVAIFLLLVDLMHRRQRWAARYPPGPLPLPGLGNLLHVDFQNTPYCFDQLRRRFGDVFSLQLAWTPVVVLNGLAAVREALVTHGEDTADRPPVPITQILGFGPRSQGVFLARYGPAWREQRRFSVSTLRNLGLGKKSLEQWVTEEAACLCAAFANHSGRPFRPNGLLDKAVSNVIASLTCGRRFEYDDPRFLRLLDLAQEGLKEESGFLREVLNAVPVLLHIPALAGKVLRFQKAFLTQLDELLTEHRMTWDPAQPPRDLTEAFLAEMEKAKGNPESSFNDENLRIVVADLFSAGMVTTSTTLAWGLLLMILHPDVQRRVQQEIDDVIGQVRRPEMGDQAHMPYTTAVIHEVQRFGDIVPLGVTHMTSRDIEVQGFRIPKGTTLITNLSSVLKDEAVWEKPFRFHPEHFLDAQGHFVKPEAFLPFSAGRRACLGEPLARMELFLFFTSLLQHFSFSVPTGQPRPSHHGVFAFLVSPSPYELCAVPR
Chain of Cytochrome P450 2C19 (Homo sapiens) (P33261 whole entry, looked up): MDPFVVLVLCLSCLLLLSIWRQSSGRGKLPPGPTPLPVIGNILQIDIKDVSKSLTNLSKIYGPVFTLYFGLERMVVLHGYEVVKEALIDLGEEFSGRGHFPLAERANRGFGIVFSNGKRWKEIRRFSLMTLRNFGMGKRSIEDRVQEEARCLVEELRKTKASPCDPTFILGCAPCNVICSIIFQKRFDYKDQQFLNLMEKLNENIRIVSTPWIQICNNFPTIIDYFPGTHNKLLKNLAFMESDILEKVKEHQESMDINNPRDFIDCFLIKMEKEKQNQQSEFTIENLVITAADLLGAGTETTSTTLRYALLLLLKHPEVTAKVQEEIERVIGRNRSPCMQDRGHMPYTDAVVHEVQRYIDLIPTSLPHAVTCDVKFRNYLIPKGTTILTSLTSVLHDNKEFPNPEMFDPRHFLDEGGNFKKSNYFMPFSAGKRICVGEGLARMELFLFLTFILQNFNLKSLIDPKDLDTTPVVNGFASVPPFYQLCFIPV
Chain of Acetylcholinesterase (Homo sapiens) (P22303 whole entry, looked up): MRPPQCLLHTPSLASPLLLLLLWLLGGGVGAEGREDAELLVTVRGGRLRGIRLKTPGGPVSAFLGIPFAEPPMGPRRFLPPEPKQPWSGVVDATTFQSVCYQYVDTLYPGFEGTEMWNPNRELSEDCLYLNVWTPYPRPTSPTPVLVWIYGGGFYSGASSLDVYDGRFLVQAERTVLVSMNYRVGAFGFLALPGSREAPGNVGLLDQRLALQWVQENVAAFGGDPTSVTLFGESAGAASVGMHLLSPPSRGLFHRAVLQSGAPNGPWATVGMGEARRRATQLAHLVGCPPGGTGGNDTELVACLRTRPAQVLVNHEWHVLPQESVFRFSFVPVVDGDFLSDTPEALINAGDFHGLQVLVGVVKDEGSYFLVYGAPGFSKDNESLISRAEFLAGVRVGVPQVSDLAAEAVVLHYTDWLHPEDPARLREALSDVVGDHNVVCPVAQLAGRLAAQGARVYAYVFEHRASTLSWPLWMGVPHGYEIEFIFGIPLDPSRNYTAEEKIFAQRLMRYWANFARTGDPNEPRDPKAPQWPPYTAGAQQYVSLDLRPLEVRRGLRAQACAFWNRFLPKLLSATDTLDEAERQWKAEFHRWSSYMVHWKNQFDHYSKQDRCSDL
Chain of Cytochrome P450 3A4 (Homo sapiens) (P08684 whole entry, looked up): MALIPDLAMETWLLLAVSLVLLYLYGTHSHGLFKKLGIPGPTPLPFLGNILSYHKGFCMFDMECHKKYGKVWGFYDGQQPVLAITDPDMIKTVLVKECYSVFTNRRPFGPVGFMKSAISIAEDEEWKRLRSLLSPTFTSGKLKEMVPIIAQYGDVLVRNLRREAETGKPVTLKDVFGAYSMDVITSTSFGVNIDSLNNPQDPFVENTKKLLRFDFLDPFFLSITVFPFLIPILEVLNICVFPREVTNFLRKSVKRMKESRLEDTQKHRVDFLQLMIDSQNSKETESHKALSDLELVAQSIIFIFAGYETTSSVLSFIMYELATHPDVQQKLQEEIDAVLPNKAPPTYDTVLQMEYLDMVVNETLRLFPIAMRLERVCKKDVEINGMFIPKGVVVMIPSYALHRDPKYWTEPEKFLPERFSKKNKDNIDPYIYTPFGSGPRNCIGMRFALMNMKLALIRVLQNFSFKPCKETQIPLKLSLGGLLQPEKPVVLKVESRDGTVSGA

COc1cc(CC#N)cc(OC)c1OC
active: Potency [13] 24.5 µM
inactive: Potency [1] | Potency [2] | Potency [3] | Potency [4] | Potency [5] | Potency [6] | Potency [7] | Potency [8] | Potency [9] | Potency [10] | Potency [11] | Potency [12] | Potency [14] | Potency [15]

CCCC[N+]1(C)[C@@H]2CC(OC(=O)[C@H](CO)c3ccccc3)C[C@H]1[C@@H]1O[C@@H]12 (some centres not stated)
active: Potency [19] 1.55 µM
inactive: Potency [1] | Potency [2] | Potency [3] | Potency [4] | Potency [5] | max activation [16] -0.805% | outcome [17] | Potency [18] | Potency [7] | Potency [8] | Potency [9] | Potency [10] | Potency [11] | Potency [12] | Potency [14] | Potency [15]

COCc1cnc(C2=NC(C)(C(C)C)C(=O)N2)c(C(=O)O)c1 (configuration not stated)
inactive: Potency [1] | Potency [2] | Potency [3] | Potency [4] | Potency [5] | Potency [6] | Potency [7] | Potency [9] | Potency [10] | Potency [14] | Potency [15]
active: Potency [12] 35.6 µM

CCC(C)(C)c1ccc(O)c(C(C)(C)CC)c1
inactive and 17.2 µM (active): Potency [4]
active: Potency [1] 30.6 µM | Potency [2] 21.7 µM | Potency [3] 48 µM and 27.3 µM | Potency [19] 35.2 µM and 31.7 µM | Potency [12] 4.43 µM and 5.64 µM | Potency [13] 19.8 µM and 31.7 µM | Potency [15] 19.8 µM and 25.2 µM
27 µM (active) and inactive: Potency [6]
inactive: Potency [5] | Potency [7] | Potency [9] | Potency [10] | Potency [14]

O=C1CC[C@@]2(O)[C@H]3Cc4ccc(O)c5c4[C@@]2(CCN3CC2CC2)[C@H]1O5
inactive: Potency [1] | Potency [2] | Potency [3] | Potency [4] | Potency [5] | max activation [16] -2.95% | Potency [7] | Potency [8] | Potency [9] | Potency [10] | Potency [12] | Potency [13] | Potency [14] | Potency [15]

OCCCl
inactive: Potency [1] | Potency [2] | Potency [3] | Potency [4] | Potency [5] | Potency [6] | Potency [7] | Potency [9] | Potency [10] | Potency [11] | Potency [12] | Potency [14] | Potency [15]

CC(C)CCCCCCCOC(=O)c1ccccc1C(=O)OCCCCCCCC(C)C
inactive: Potency [1] | Potency [2] | Potency [3] | Potency [4] | Potency [5] | Potency [6] | Potency [7] | Potency [9] | Potency [10] | Potency [19] | Potency [13] | Potency [14] | Potency [15]

O=C(CCl)CCl
active: Potency [3] 50.3 µM and 30.6 µM | Potency [6] 56.5 µM and 61.1 µM
inactive: Potency [1] | Potency [2] | Potency [4] | Potency [5] | Potency [7] | Potency [8] | Potency [9] | Potency [10] | Potency [12] | Potency [13] | Potency [14] | Potency [15]
